# Sampled rows, rich in hits. Any-hit rate of the full collection: about 4.1%.
# tim10-1 inh: inhibits growth of tim10-1 mutant yeast | S. cerevisiae tim10-1 ts strain growth, BacTiter-Glo, 24 h | 2.2% of 330,000 active | inhibition, % at 20 µM | AID 463190;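 active = inhibition of at least 40%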;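 also: mutant grown at 25 °C; 0% = DMSO wells with yeast and 100% = wells holding no yeast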
# TIM10 inh: growth inhibitors of TIM10 yeast strain | S. cerevisiae TIM10 strain growth, BacTiter-Glo luminescence, 24 h | inhibition, % at 10 µM | 1.4% of 330,000 active;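 active = inhibition of 40% or more at the single tested concentration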;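 also: wild-type TIM10 isogenic control strain grown at permissive 25 °C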
# PfHsp90 set2: growth inhibition of yeast expressing Plasmodium Hsp90 | S. cerevisiae expressing PfHsp90, BacTiter-Glo ATP, 48 h; yeast lacking PDR1 and PDR3 efflux regulators | inhibition, % at 9.4 µM | 0.32% of 310,000 active | AID 504621;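 active = every replicate shows inhibition above about 80%, whatever the replicate mean, limit read from the data; inconclusive = mean inhibition reaches the set limit but some replicate falls short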;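 also: 0% = DMSO neutral controls and 100% = 20 µM radicicol positive controls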
# NALP3 yeast inh: inhibitors of NALP3 inflammasome in yeast | Yeast reconstituted NLRP3/ASC/caspase-1, beta-gal luminescence, 24 h | inhibition, % at 10 µM | 0.39% of 330,000 active | AID 2825;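 active = inhibition of 50% or more; inactive = inhibition below 50%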;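 also: plate controls were induced DMSO wells for no effect and uninduced yeast grown without galactose for full effect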
# tim23-1 inh: tim23-1 yeast growth inhibition. S. cerevisiae tim23-1 growth, BacTiter-Glo luminescence, 24 h. inhibition, % at 20 µM. 1.3% of 330,000 active;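 active = growth inhibition of the mutant yeast at or above 50%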;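 also: temperature-sensitive mutant grown at 25 °C; plate controls were DMSO-treated mutant yeast for no effect and medium wells lacking yeast for full effect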
# NALP1 yeast inh: inhibitors of NALP1 inflammasome in yeast | S. cerevisiae NALP1/ASC/caspase-1 growth, X-gal OD620, 72 h | inhibition, % at 10 µM | 0.61% of 280,000 active | AID 2071; in the data active = inhibition mostly above about 24%, no sharp cut-off; inactive = mostly below about 32%
# tim10-1 confirm: confirmation of tim10-1 mutant yeast growth inhibitors; inhibition, % at 20 µM; shares compounds with tim10-1 inh; S. cerevisiae tim10-1 ts strain growth, BacTiter-Glo, 24 h; 56% of 7,400 active; AID 463213;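 active = inhibition of yeast growth at or above a set limit in either of two repeat tests at 20 µM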;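 also: tim10-1 mutant grown at permissive 25 °C to find synthetic lethal compounds; 0% = DMSO yeast wells and 100% = medium wells without yeast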
# TIM10 conf: TIM10 yeast growth inhibition, confirmed. S. cerevisiae tim10 strain growth, BacTiter-Glo luminescence, 24 h. 63% of 4,600 active. inhibition, % at 10 µM. shares compounds with TIM10 inh;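 active = inhibition of yeast growth at or above a set limit in either of two replicates at 10 µM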;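 also: this counterscreen used the strain with wild-type TIM10; 0% = yeast with DMSO and 100% = medium wells lacking yeast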
# tim23-1 confirm: tim23-1 yeast growth inhibition, confirmed; shares compounds with tim23-1 inh; S. cerevisiae tim23-1 growth, BacTiter-Glo luminescence, 24 h; inhibition, % at 20 µM; 83% of 4,400 active;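 active = inhibition above about 39% in either of two replicate wells at 20 µM, limit read from the data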;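 also: temperature-sensitive tim23-1 mutant grown at 25 °C; 0% = DMSO wells with yeast and 100% = medium wells without yeast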
# Active calls of the source: *; ? = inconclusive; · = no result shown.
SMILES,tim10-1 inh,TIM10 inh,PfHsp90 set2,NALP3 yeast inh,tim23-1 inh,NALP1 yeast inh,tim10-1 confirm,TIM10 conf,tim23-1 confirm
O=C(NCC1CCCO1)C1CCN(S(=O)(=O)N2CCCC2)CC1 (centres undefined),-2,-10,4,-8,-1,10,·,·,·
C/C(=N\Nc1nc2c(s1)CCCC2)c1ccc(Cl)cc1,61*,50*,-4,14,58*,5,47*,24,63*
O=C(NN1C(=O)/C(=C/c2cc([N+](=O)[O-])ccc2O)SC1=S)c1ccccc1O,5,-1,·,-5,10,·,·,·,·
CN1CCN(c2cc(N3CCN(C(=O)c4ccco4)CC3)c3c4c(onc24)-c2ccccc2C3=O)CC1,56*,47*,-1,39,69*,-2,47*,48*,74*
COc1ccccc1N/C=C/c1onc(C)c1[N+](=O)[O-],22,23,0,33,12,5,·,·,·
COc1ccccc1C(=O)NCC(=O)OCC(=O)N1CC(C)OC(C)C1 (centres undefined),-8,-1,-19,25,-3,·,·,·,·
COc1ccc(O)c(C(=O)c2cnn(S(=O)(=O)c3ccc(C)cc3)c2)c1,54*,26,-7,32,52*,·,35*,·,52*
CCN(CC)S(=O)(=O)c1ccc(N2CCCC2)c(NC(=O)C2CSC3(C)CCC(=O)N23)c1 (centres undefined),5,3,·,-6,10,·,·,·,·
O=C(COc1ccccc1[N+](=O)[O-])NCCCN1CCCC1=O,-5,3,-21,10,7,·,·,·,·
COc1ccc(NC(=O)CNCc2ccc(Cl)cc2)cc1S(=O)(=O)N1CCOCC1,-16,0,-19,10,-11,·,·,·,·
Cc1cccc(/C(N)=N/OC(=O)CCC2CCCCC2)c1,50*,62*,-20,-20,64*,22,56*,75*,72*
O=C(/C=C/c1ccc(Cl)cc1Cl)n1cccn1,56*,53*,13,-12,66*,20,58*,-26,84*
Cc1ccc(-c2cc(-c3ccccc3C)[nH]n2)c(O)c1,48*,49*,-16,21,74*,-20,58*,57*,54*
CCCCOC(=O)c1ccc(NC(=O)c2nn(C)cc2Br)cc1,52*,48*,·,29,55*,0,50*,41*,67*
Cc1ccc(C)c(OCCC(=O)OCC(=O)NNC(=O)c2ccccc2)c1,1,1,-1,16,4,·,·,·,·
CC1=NOC(=O)/C1=C\c1ccc(-c2ccc(Cl)cc2Cl)o1,46*,21,72,8,81*,-5,46*,·,51*
O=Nc1c(-c2cccc([N+](=O)[O-])c2)nc2ncccn12,91*,84*,·,20,89*,10,91*,98*,73*
CNC(C)C#Cc1ccc2c(=O)c3ccccc3oc2c1 (centres undefined),54*,26,-5,8,58*,·,42*,·,53*
COc1cccc(C(=O)O/N=C(\N)Cc2ccc(Cl)cc2)c1,53*,85*,-15,17,58*,77*,30,-2,43*
Cc1ccc2nccc(C(=O)N3CCCC(N4CCN(c5ccc(F)cc5)CC4)C3)c2c1 (centres undefined),12,6,-6,17,14,-2,·,·,·
Cc1ccc(N=c2ssnc2Cl)cc1,64*,27,93*,18,66*,8,63*,·,90*
Cc1ccc(/C(N)=N/OC(=O)Cc2cccc3ccccc23)cc1,57*,62*,-6,13,50*,11,58*,54*,46*
CC1CCN(S(=O)(=O)c2ccc(NC(=O)c3ccncc3)cc2)CC1,37,18,-37,18,30,9,·,·,·
CC1CCN(c2nnc(-c3ccccc3)c3ccccc23)CC1,41*,12,-20,-2,69*,8,0,·,34
CC1CCN(c2ccc(NC(=O)C3CCCN3S(=O)(=O)c3ccc(F)cc3)cc2)CC1 (centres undefined),-4,4,-1,6,26,·,·,·,·
SMILES,tim10-1 inh,TIM10 inh,PfHsp90 set2,NALP3 yeast inh,tim23-1 inh,NALP1 yeast inh,tim10-1 confirm,TIM10 conf,tim23-1 confirm
Cc1cc(C(C#N)c2ccc(Cl)cc2)c(Cl)cc1NC(=O)c1cc(I)cc(I)c1O (centres undefined),43*,38,-27,35,70*,·,45*,·,61*
Cn1c(CNC(=O)C2CCC(=O)N(CCc3cccc(F)c3)C2)nc2ccccc21 (centres undefined),12,2,-2,-23,8,1,·,·,·
COc1ccc(C(=O)N(C)CCCC2CCCC2)cc1OC1CCN(C(C)C)CC1,10,12,26,6,14,-1,·,·,·
CCCc1ccc(/C=C2\C(=O)c3ccccc3C(O)=C2C(=O)OCC)cc1,66*,45*,·,4,52*,·,66*,48*,57*
O=C(NCCN1C(=O)S/C(=C\c2ccc(Cl)cc2Cl)C1=O)C1=COCCO1,41*,47*,-1,31,57*,·,47*,48*,67*
Cc1ccc(NC(=O)C2CCN(S(=O)(=O)c3ccc4c(c3)OCCO4)CC2)c(O)c1,-8,0,7,10,14,·,·,·,·
COc1ccc(NC(=O)Nc2cccc3c2O[C@H](CN(C)S(=O)(=O)c2c(C)noc2C)[C@@H](C)CN([C@H](C)CO)C3=O)cc1,-2,10,1,-4,-2,·,·,·,·
CC(=O)Nc1ccc2nc(NC(=O)c3cccs3)sc2c1,24,23,37,-1,11,·,·,·,·
Cc1cc(C)n(CCCNC(=O)c2ccc(C)o2)n1,-5,7,-1,-15,-6,·,·,·,·
N#C/C(=C\c1cccc([N+](=O)[O-])c1)c1ccccn1,56*,39,-44,19,63*,6,72*,·,56*
CCc1c(C)c(C#N)c2nc3ccccc3n2c1NCCN(C)C,63*,58*,17,36,59*,32*,56*,34*,65*
Cc1ccc(C(=O)/C=C/c2ccc(-c3ccc(C)cc3)o2)cc1,63*,57*,-108,2,60*,22,64*,66*,76*
FC(F)C(F)(F)c1cc(-c2ccc(Cl)cc2)n[nH]1,52*,22,·,17,52*,-37,42*,·,41*
COC(=O)C(C(=O)OC)C(C[N+](=O)[O-])c1ccc(OC)c(OC)c1 (centres undefined),-1,1,·,12,10,11,·,·,·

# Screening data: PubChem, several laboratories
